# Laboratory results taken from the supplement of paper PMC10498489.
# Screen size: about 2,300 compounds; about 330 (14%) showed activity. These entries were drawn from the full list. Unmarked numbers belong to inactive results.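 Rule for the calls: active = median modified Z-score above 1.96; inactive = 1.96 or below.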
# Tested on: HepG2 Srxn1-GFP reporter cells (+30 nM CDDO-Me)
# Test: Srxn1-GFP intensity median modified Z-score relative to plate median; higher = stronger NRF2 / oxidative stress reporter activation, active = hit call of the paper
# Details: 10 µM; exposure time: 24h
# Summary of the method: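 The per-plate modified Z-score of GFP intensity, taken as a median across replicates, is what each value represents. Three replicate plates of HepG2 Srxn1-GFP BAC reporter cells were exposed for 24 h to an NRF2 activator at 30 nM combined with compound at 10 μM (≤0.1% DMSO). Cytoplasmic GFP per cell was read from confocal images, excluding any with under 100 cells, and scaling used 1.4826 × median absolute deviation.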
row,Compound,Srxn1-GFP intensity median modified Z-score
1,CC1OC1P(=O)(O)O (stereo not given) [euspeclibcmpd2281],-0.455
2,CC12CCC3c4ccc(O)cc4CCC3C1C[C@H](O)[C@@H]2O (stereo not given in full) [euspeclibcmpd2315],-0.0343
3,COC(=O)c1c(C)c2c(c(C)c1O)OC(=O)c1c(C)c(Cl)c(O)c(Cl)c1O2 [euspeclibcmpd1600],12.9 (active)
4,CCc1ccc(CCOc2ccc(Cc3sc(=O)[nH]c3O)cc2)nc1 [euspeclibcmpd684],-0.309
5,CCC(C)C(=N)C1NC(C(=O)NC(CC(C)C)C(=O)NC(CCC(=O)O)C(=O)NC(C(=O)NCCCCC2NC(=O)C(CC(N)=O)NC(=O)C(CC(=O)O)NC(=O)C(Cc3c[nH]cn3)NC(=O)C(Cc3ccccc3)NC(=O)C(C(C)CC)NC(=O)C(CCCN)NC2=O)C(C)CC)CS1 (stereo not given) [euspeclibcmpd30],-0.458
6,O=C(O)C=C(CC(=O)O)C(=O)O [euspeclibcmpd1609],-0.206
7,CC(C)c1c(O)ccc2c1CCC1C(C)(C)CCC[C@]21C (stereo not given in full) [euspeclibcmpd1572],8.09 (active)
8,CC(C)=CCc1c2c(c3occ(-c4ccc(O)c(O)c4)c(=O)c3c1O)C=CC(C)(C)O2 [euspeclibcmpd1728],156 (active)
9,COc1ccc(CCN2CCC(N=c3[nH]c4ccccc4n3Cc3ccc(F)cc3)CC2)cc1 [euspeclibcmpd1296],-0.744
10,CCCCOc1ccc(C(=O)CCN2CCCCC2)cc1 [euspeclibcmpd107],3.53 (active)
11,CC(=O)Nc1c(I)c(NC(C)=O)c(I)c(C(=O)O)c1I [euspeclibcmpd867],-0.167
12,Oc1c(I)cc(Cl)c2cccnc12,1.31
13,CNC(Cc1ccccc1)C(=O)O (stereo not given),1.21
14,C[C@]12CCC3c4ccc(O)cc4CCC3C1CCC2=O (stereo not given in full) [euspeclibcmpd118],-0.384
15,C[C@@H]1CC[C@H]2C(C)(C)C3CC12CC[C@@]3(C)O (stereo not given in full) [euspeclibcmpd1468],-0.304
16,CC(COc1ccccc1)N(CCCl)Cc1ccccc1 (stereo not given) [euspeclibcmpd203],3.84 (active)
17,COc1cc(Cc2c[nH]c(=N)[nH]c2=N)cc(OC)c1OC [euspeclibcmpd310],0.316
18,O=C(N/N=C/c1ccc([N+](=O)[O-])o1)c1ccc(O)cc1 [euspeclibcmpd1226],0.949
19,OC[C@H](O)[C@@H](O)CO [euspeclibcmpd2221],-0.0632
20,Cc1nc2ccccn2c(=O)c1CCN1CCC(C(=O)c2ccc(F)cc2)CC1 [euspeclibcmpd878],-0.586
21,CC=C(C1=CC(=O)C(OC)=C(OC)C1=O)c1ccccc1 [euspeclibcmpd1978],-0.444
22,CC(=O)OC1CCC23C(=O)OC45CCC(c6coc(O)c6)C4(C)CCC2C5CCC3(O)C1 (stereo not drawn) [euspeclibcmpd1387],-1.25
23,CC(=O)OCC(=O)[C@@]1(O)[C@@H](C)CC2C3CC=C4CC(=O)C=C[C@]4(C)[C@@]3(F)[C@@H](O)C[C@@]21C (stereo not given in full) [euspeclibcmpd2268],0.239
24,CCCc1nc(=N)c(C[n+]2ccccc2C)c[nH]1 [euspeclibcmpd493],-0.6

row,Compound,Srxn1-GFP intensity median modified Z-score
1,Cc1cc(-c2ccccc2)n[nH]c1=NCCN1CCOCC1 [euspeclibcmpd383],1.08
2,NS(=O)(=O)N1CCN(C(=O)OCC(F)(F)F)CC1,0.381
3,O=C(O)c1cc(O)c(O)c(O)c1 [euspeclibcmpd1010],-0.0488
4,CN(CCOC(c1ccccc1)c1ccccc1)S(C)(=O)=O,1.57
5,Cc1cc(=O)c(C(=O)NC(C(=O)NC2C(=O)N3C(C(=O)O)=C(CSc4nnnn4C)CSC23)c2ccc(O)cc2)c[nH]1 (stereo not given) [euspeclibcmpd2006],-0.441
6,C[C@H](CCC(=O)O)[C@H]1CCC2C3C(CC[C@@]21C)[C@@]1(C)CC[C@@H](O)C[C@H]1C[C@H]3O (stereo not given in full) [euspeclibcmpd2399],-0.395
7,OC[C@H](O)C(O)[C@@H](O)CO [euspeclibcmpd2128],-0.222
8,CC[C@]12CCCN3CCc4c(n(c5ccccc45)[C@](O)(C(=O)OC)C1)[C@@H]32 [euspeclibcmpd1043],1.43
9,O=C1OC2(c3ccc(O)cc3Oc3cc(O)ccc32)c2ccccc21 [euspeclibcmpd769],2.16 (active)
10,O=C1C[C@@H](c2ccc(O)cc2)Oc2cc(O)cc(O)c21 [euspeclibcmpd1328],0.815
11,C[C@]12CCC(=O)CC1=CCC1C2[C@@H](O)C[C@@]2(C)C1CC[C@]2(O)C(=O)CO (stereo not given in full) [euspeclibcmpd5],-0.578
12,C=C[C@@](C)(O)CCC1C(=C)C[C@H](O)C2C(C)(C)CCCC12C (stereo not given in full) [euspeclibcmpd2065],0.497
13,Cc1c(NC(=O)c2ccsc2)c(=O)n(-c2ccccc2)n1C,0.403
14,O=C(O)c1cc(N=Nc2ccc(O)c(C(=O)O)c2)ccc1O [euspeclibcmpd2114],-0.278
15,CCOc1cccc(C(=O)c2ccc(O)c(O)c2O)c1 [euspeclibcmpd1514],-0.219
16,Clc1ccc(CCC(Cn2ccnc2)Sc2c(Cl)cccc2Cl)cc1 (stereo not given) [euspeclibcmpd650],26.7 (active)
17,CCCCc1c(O)n(-c2ccc(O)cc2)n(-c2ccccc2)c1=O [euspeclibcmpd223],13.1 (active)
18,C[C@H]1O[C@H](O[C@H]2[C@H](O)[C@@H](O)[C@@H](O[C@H]3[C@H](O)[C@@H](O)C(O)O[C@@H]3CO)O[C@@H]2CO)[C@H](O)[C@@H](O)[C@@H]1N[C@H]1C=C(CO)[C@@H](O)[C@H](O)[C@H]1O (stereo partly drawn) [euspeclibcmpd430],-0.321
19,N[C@@H]1[C@@H](O)[C@H](O)[C@@H](CO)O[C@H]1O [euspeclibcmpd140],0.0216
20,CC(NS(=O)(=O)c1cccc(Cl)c1)C1CCCO1 (stereo not given),1.74
21,NC1(C(=O)O)CCCC1 [euspeclibcmpd1759],-0.415
22,CN1CCC(=C2c3ccccc3C=Cc3ccccc32)CC1 [euspeclibcmpd890],7.54 (active)
23,CCn1cc(C(=O)O)c(=O)c2cc(F)c(N3CCN(C(=O)CCSC)CC3)cc21,0.401
24,O=C1CCc2ccc(OCCCCN3CCN(c4cccc(Cl)c4Cl)CC3)cc2N1 [euspeclibcmpd879],0.292

row,Compound,Srxn1-GFP intensity median modified Z-score
1,N#Cc1ccc2[nH]cc(CCCCN3CCN(c4ccc5oc(C(N)=O)cc5c4)CC3)c2c1 [euspeclibcmpd2178],0.321
2,Nc1ccc2cc3ccc(N)cc3nc2c1 [euspeclibcmpd1172],35.6 (active)
3,CCOc1cc2c(cc1/C=C/C(=O)N(C)C(C)c1ccc(-n3cncn3)cc1)OC(C)C2 (stereo not given),0.413
4,O=c1ccc2ccccc2o1 [euspeclibcmpd1076],-0.351
5,CC1CC[C@@]2(OC1)O[C@H]1CC3C4CC[C@@H]5C[C@@H](O)CC[C@]5(C)C4CC[C@]3(C)[C@H]1[C@@H]2C (stereo not given in full) [euspeclibcmpd2070],-0.402
6,CC(CCc1ccc(O)cc1)NCC(O)c1ccc(O)cc1 (stereo not given) [euspeclibcmpd467],0.894
7,CC(=O)O[C@@]12CO[C@@H]1C[C@H](O)[C@@]1(C)C(=O)C(=O)C3C(C)[C@@H](OC(=O)[C@@H](O)[C@@H](NC(=O)OC(C)(C)C)c4ccccc4)C[C@@](O)([C@@H](OC(=O)c4ccccc4)C12)C3(C)C (stereo not given in full) [euspeclibcmpd1130],1.49
8,CN=C(C[N+](=O)[O-])NCCSCc1ccc(CN(C)C)o1 [euspeclibcmpd2160],-0.118
9,CCCOc1cc(N)ccc1C(=O)OCCN(CC)CC [euspeclibcmpd379],0.431
10,CC1(OC(=O)C=Cc2ccccc2)CC(O)C2(O)C=COC(OC3OC(CO)C(O)C(O)C3O)C12 (stereo not given) [euspeclibcmpd1930],0.27
11,CN1CCN2c3ccccc3Cc3ccccc3C2C1 (stereo not given) [euspeclibcmpd961],0.112
12,COC(=O)C(c1ccccc1Cl)N1CCc2sccc2C1 (stereo not given) [euspeclibcmpd599],-0.316
13,COC(=O)N=c1[nH]c2ccc(Sc3ccccc3)cc2[nH]1 [euspeclibcmpd371],2.82 (active)
14,CCOC(=O)OC(C)OC1=C(C(=O)N=c2cccc[nH]2)N(C)S(=O)(=O)c2ccccc21 (stereo not given) [euspeclibcmpd1195],0.103
15,CS(=O)(=O)OCCCCOS(C)(=O)=O [euspeclibcmpd40],1.41
16,C[n+]1cc2c3c(ccc2c2ccc4cc5c(cc4c21)OCO5)OCO3 [euspeclibcmpd10],0.32
17,CCOC(=O)N=c1[nH]c2ccccc2[nH]1 [euspeclibcmpd787],-0.0391
18,Oc1c(I)cc(Cl)c2cccnc12 [euspeclibcmpd705],2.87 (active)
19,NN=c1[nH]ncc2ccccc12 [euspeclibcmpd806],-0.328
20,CC(CCC(=O)O)[C@H]1CCC2C3CC[C@@H]4CCCC[C@]4(C)C3CC[C@@]21C (stereo not given in full) [euspeclibcmpd1329],1.64
21,CCOc1ccc2[nH]c3cc(N)ccc3c(=N)c2c1 [euspeclibcmpd1203],63.5 (active)
22,NC(CSCSCC(N)C(=O)O)C(=O)O (stereo not drawn) [euspeclibcmpd1615],-0.0888
